# Screens as filed in PubChem BioAssay.
# CYP2C19 activ = cytochrome P450 2C19 (human) activation; recombinant CYP2C19, luciferin-H EGE luminescence; active compounds read high; 0 = fully inhibited enzyme, 1 = untreated enzyme; activation factor at 5 µM; 96,000 tested, under 10 active; AID 1025;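 active = activation factor of at least 2 at 5 µM in the primary screen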
# CYP2C9 inh = human CYP2C9 inhibition | P11712 | CYP2C9 Supersomes, luciferin-H conversion, luminescence | inhibition, % at 5 µM | hit rate 20% among 96,000;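 active = blocking of liver enzyme CYP2C9 beyond about 50% at 5 µM, limit read from the data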
# Target sequence (P11712 whole entry, looked up): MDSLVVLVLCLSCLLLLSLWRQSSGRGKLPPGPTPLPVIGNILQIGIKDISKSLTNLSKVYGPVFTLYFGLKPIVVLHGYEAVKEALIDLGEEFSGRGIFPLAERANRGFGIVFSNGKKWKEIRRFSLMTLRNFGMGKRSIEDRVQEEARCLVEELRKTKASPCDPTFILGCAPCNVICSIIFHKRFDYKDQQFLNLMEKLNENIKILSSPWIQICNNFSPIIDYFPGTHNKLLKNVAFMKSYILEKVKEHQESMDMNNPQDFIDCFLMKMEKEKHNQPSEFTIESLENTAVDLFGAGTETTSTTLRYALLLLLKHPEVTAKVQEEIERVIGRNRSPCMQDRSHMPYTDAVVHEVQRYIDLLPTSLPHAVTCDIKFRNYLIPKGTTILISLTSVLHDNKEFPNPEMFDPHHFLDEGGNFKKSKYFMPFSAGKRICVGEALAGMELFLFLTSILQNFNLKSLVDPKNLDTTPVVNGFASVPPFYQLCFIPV
# CYP2C9 activ = CYP2C9 (human) activation; P11712; recombinant CYP2C9, luciferin-H conversion, luminescence; active compounds read high; factor 1 = untreated enzyme, 0 = blocked; activation factor at 5 µM; hit rate 1.4% among 96,000; AID 1024;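 active = activation factor of 2 or more for CYP2C9 at a 5 µM dose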
# CYP2C19 inh = inhibitors of human CYP2C19 | CYP2C19 Supersomes, luciferin-H EGE luminescence, 30 min | inhibition, % at 5 µM | P33261 | hit rate 21% among 96,000;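 active = CYP2C19 inhibition above a set limit at 5 µM in the primary screen, cut at about 50% in these data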
# PLAP activator = human PLAP activation. purified PLAP enzyme, luminescent substrate read-out; active compounds read high. hit rate 1.2% among 96,000. activation fold at 20 µM. P05187; in the data active = activation fold above about 2
# A number is an active result; . = inactive. This is a sample that favours compounds with a hit; in the whole collection about 31% have one here.
SMILES,CYP2C19 activ,CYP2C9 inh,CYP2C9 activ,CYP2C19 inh,PLAP activator
COc1ccc(OC)c(NC(=O)NCc2ccc(F)cc2)c1,.,.,.,98.8,.
Cc1noc(C)c1C(=O)N1CCCC1,.,.,.,.,.
CCCCN1C(=O)C2ON(c3ccccc3C)C(c3ccco3)C2C1=O (configuration not stated),.,95.7,.,77.3,.
CCC(C)(C)NC(=O)CN(C(=O)c1snc(C(N)=O)c1N)c1ccc(OC)c(OC)c1,.,.,.,.,.
CN(CC(=O)O/N=C(\N)c1ccc([N+](=O)[O-])cc1)S(=O)(=O)c1ccccc1,.,.,.,.,.
O=C(CCNc1cc(Cl)cc(Cl)c1)c1ccco1,.,.,.,60.9,.
CC(C)(C)OC(=O)N1CCC(c2c(C(=O)O)cnn2-c2ccccc2)CC1,.,.,.,.,.
O=C(CSc1nnc(-c2ccccc2)o1)c1ccc2c(c1)OCCO2,.,.,.,.,.
COCCn1nnnc1C(c1ccccn1)N1CCN(c2cc(C)ccc2C)CC1 (configuration not stated),.,69.8,.,83.0,.
COc1ccc2c(c1)-c1ccccc1S(=O)(=O)N2C(C)=O,.,.,.,.,.
O=C(COc1ccc(Cl)cc1)NCc1nnc(SCC(=O)N2CCCc3ccccc32)o1,.,.,.,.,.
CCOC(=O)c1cc2sccc2n1CC(=O)OC,.,.,.,.,.
Cc1ccc2c(CSc3nnc(C4CC4)n3N)cc(=O)oc2c1C,.,.,.,.,.
COc1ccccc1Nc1nc(-c2cccc([N+](=O)[O-])c2)nc2ccccc12,.,.,.,.,.
CCN(CCCNC(=O)CCn1c(=O)[nH]c2ccccc2c1=O)c1cccc(C)c1,.,.,.,67,.
CCOC(=O)C1CCN(Cc2ccc(F)cc2F)CC1,.,.,.,.,.
Cc1cc2oc(=O)c3c(c2cc1OCc1nn[nH]n1)CCCC3,.,.,.,.,.
Cc1ccc2c(C)[nH]c(=O)cc2c1,.,.,.,.,.
CCNC(=O)Cc1ccc(NS(=O)(=O)c2ccc(F)cc2)cc1,.,52.6,.,.,.
COCCNC(=O)CS(=O)(=O)Cc1nc(-c2ccc(C)cc2)oc1C,.,.,.,.,.
CC(=O)Nc1cccc(NC(=O)c2c(-c3ccccc3Cl)noc2C)c1,.,.,.,.,.
O=C(Nc1ccc(F)cc1)N(CCCN1CCOCC1)Cc1cc2cc3c(cc2[nH]c1=O)OCCO3,.,.,.,.,.
Cc1ccc(-c2nnc3sc(CCc4ccccc4)nn23)cc1,.,76,.,65,.
CC(=O)N1c2ccccc2C(=O)C1N1CCCCC1 (configuration not stated),.,.,.,.,.
CCCCN(Cc1ccco1)C(=O)c1cc2c(=O)[nH]c3ccc(C)cc3c2s1,.,72,.,50,.
SMILES,CYP2C19 activ,CYP2C9 inh,CYP2C9 activ,CYP2C19 inh,PLAP activator
CCC(C)(C(=O)NC1CCCC1)N(C(=O)c1ccccn1)c1ccc(C)cc1 (configuration not stated),.,.,.,.,.
OCCNc1nc(C2CC2)nc2c1nnn2Cc1ccccc1Cl,.,60,.,82,.
Fc1ccc(-c2csc3ncnc(Nc4ccc(N5CCOCC5)cc4)c23)cc1,.,.,.,.,.
Cc1cccc(C(=O)O/N=C(\N)c2ccc(Br)cc2)c1,.,.,.,.,.
COc1ccccc1CNc1ccc(N2CCCCC2)cc1,.,.,.,77,.
CCOC(=O)N1CCN(Cc2c(F)cccc2F)CC1,.,.,.,76.3,.
COc1ccc(F)cc1CN1CCN(c2cc(C)nc3c4c(C)cc(C)nc4nn23)CC1,.,.,.,.,.
Cc1ccc(-c2nc(CSCC(=O)N3CCN(c4ccccn4)CC3)c(C)o2)cc1,.,.,.,.,.
COC(=O)c1ccc(Nc2cc(C)nc(-c3ccccc3O)n2)cc1,.,59,.,.,.
COc1ccc(Cn2cnc3c(NS(C)(=O)=O)c(C)c(C)cc32)cc1,.,.,.,65,.
COc1ccc(S(=O)(=O)N(CCCN2CCOCC2)Cc2ccc(OC)c(OC)c2)cc1,.,.,.,89,.
CCS(=O)(=O)Nc1ccc(C2=NN(C(=O)c3ccco3)C(c3ccc(C)cc3)C2)cc1 (configuration not stated),.,.,.,.,.
CC(=O)Nc1ccc(-c2nnc(SCC(=O)NCc3ccco3)n2C)cc1,.,.,.,.,.
Cc1ccccc1-n1nnnc1SCc1csc(-c2ccccc2)n1,.,93,.,97,.
Cc1ccc(-c2c(C#N)c(N)n3c(nc4ccccc43)c2C#N)cc1,.,64,.,.,.
Cc1ccc(C)c2[nH]c(=O)c(CCNS(=O)(=O)c3ccccc3)cc12,.,61.3,.,76.1,.
CCOC(=O)c1ccc(NC(=O)Cn2cc3c(n2)CCC(C)C3)cc1 (configuration not stated),.,.,.,.,.
CCCCNC(=O)C1CC(c2c(Cl)cccc2Cl)=NO1 (configuration not stated),.,.,4.8,.,.
O/N=C(\c1ccc(Cl)cc1Cl)c1ncc(C(F)(F)F)cc1Cl,.,74,.,93,.
CC(CO)Nc1nc(SCc2ccccc2)nc2sc3c(c12)CCC3 (configuration not stated),.,56,.,.,.
CCOC(=O)c1nn(-c2ccc(C)cc2)cc1C(=O)c1ccccc1,.,.,.,66,.
N#CCc1ccc(NS(=O)(=O)c2cccs2)cc1,.,72,.,86,.
COc1cc(NC(=O)c2cccs2)c(C(=O)OCC(=O)NCc2ccccc2)cc1OC,.,.,.,.,.
CS(=O)(=O)N(CC(=O)NCCSCc1c(F)cccc1Cl)c1ccc2c(c1)OCO2,.,56.7,.,79.0,.
O=C(CCCc1nc2ccccc2s1)N1CCN(S(=O)(=O)c2cccs2)CC1,.,.,.,.,.
SMILES,CYP2C19 activ,CYP2C9 inh,CYP2C9 activ,CYP2C19 inh,PLAP activator
CCOC(=O)c1ccc(NC(=O)CSc2nc(NC(=O)c3ccccc3)c3c(C)c(C)oc3n2)cc1,.,76,.,60,.
O=C(/C=C/c1ccccc1)N1CCN(c2ccc([N+](=O)[O-])c(N3CCOCC3)c2)CC1,.,72,.,.,.
Cc1ccc(NC(=O)c2cc([N+](=O)[O-])ccc2NCc2cccnc2)cc1,.,91,.,83,.
COc1ccc(N2CC(C(=O)Nc3ccc4c(c3)OCO4)CC2=O)cc1 (configuration not stated),.,.,.,.,.
Cc1cc(C)c(S(=O)(=O)N2CCN(C)CC2)c(C)c1,.,.,2.2,.,.
CCOc1ccc(-c2cc(C(=O)N3CCN(C)CC3)c3ccccc3n2)cc1,.,.,.,.,.
Cc1nc(NCC2CCCO2)c2nnn(Cc3ccccc3Cl)c2n1 (configuration not stated),.,.,2.2,56,.
O=C(c1cc(-c2ccco2)on1)N1CCCc2ccccc21,.,.,2.5,.,.
O=C1CN(C(=O)c2ccc(Br)o2)C(c2ccc(F)cc2)c2cc(Cl)ccc2N1 (configuration not stated),.,73,.,.,.
CCc1nnc(NC(=O)NC(C)(C)C)s1,.,.,.,.,.
